# Data as given in PubChem BioAssay AID463173 (ICCB-Longwood Screening Facility, Harvard Medical School, 2010).
# In all, about 52,000 compounds went through this assay and about 1,700 (3.3%) were called active. The list comes from a sample in which actives are over-represented; it also holds similar structures and randomly drawn compounds. Values without a mark were called inactive. No stated cut-off is given here; in the data, active means survival mostly below about 52% (no sharp cut-off); inactive means mostly above about 56%.
# System: Wild type
# Assay: growth inhibition of S. aureus wild type versus tarO mutant, primary screen, teichoic acid synthesis inhibitors, RN4220, OD600 (AID 463173)
# Settings: S. aureus RN4220 wild type/DeltatarO growth, OD600, 18 h, active compounds read low, screened at 18.75 µg/mL (by protocol)
row,SMILES,survival
1,CN(CCCNC(=O)c1cc2c(Cl)nc3ccccc3c2s1)Cc1ccccc1,45%
2,COC(=O)c1ccccc1NC(=O)CCc1c(C)nc2c(c(C)nn2-c2ccccc2)c1C,117%
3,COc1cc(NC(=O)c2nc3ccccc3nc2N2CCCCC2)cc(OC)c1OC,82%
4,COc1ccc(N2CCN(CC(O)COc3ccc(C)cc3C)CC2)cc1 (stereo not given),87%
5,COc1ccc(CNCCSc2nnnn2-c2ccccc2)cc1,83%
6,COc1ccc(N2CCN(CC(=O)c3ccc(OC)c(OC)c3)CC2)cc1,106%
7,CCn1c(COc2ccc(Cl)cc2Cl)nc2ccccc21,78%
8,CCOC(=O)c1ccc(NS(=O)(=O)c2cc(Br)cc3c2N(C(C)=O)C(C)C3)cc1 (stereo not given),83%
9,Cc1nn(-c2nc(-c3ccccc3)cc(C(F)(F)F)n2)c(C)c1Cl,-3% (active)
10,Cn1c(-c2cccc(Br)c2)cnc1NCc1cccc(F)c1,27%
11,O=C(CSc1nnc(-c2cccs2)o1)Nc1cccc(C(F)(F)F)c1,71%
12,Cc1cccc(Cn2c(Cc3ccccc3)nc3ccccc32)c1,29% (active)
13,CN(CC(=O)Nc1cccc(C#N)c1)S(=O)(=O)c1cc2c(cc1Cl)NC(=O)CO2,129%
14,Cc1cccc(Nc2nc3nonc3nc2Nc2cccc(C)c2C)c1C,102%
15,Cc1nn(-c2ccccc2)c2sc(C(=O)Nc3cccc(O)c3)cc12,43%
16,COc1ccc(-c2nc(CSCC(=O)NCc3ccccc3Cl)c(C)o2)cc1OC,70%
17,CCOc1ccc(NC(=O)c2cnn3c2NC(c2ccccc2)=CC3c2cccc(OC)c2OC)cc1 (stereo not given),85%
18,Cc1cccc(N2CCN(Cc3nnc(-c4ccc5c(c4)OCO5)o3)CC2)c1C,83%
19,O=c1nc2sc3ccccc3n2c(=O)n1-c1ccc(Cl)c(Cl)c1,27%
20,O=C(CCCCn1c(=O)c2ccccc2n(Cc2cccc(Cl)c2)c1=O)NCc1ccc2c(c1)OCO2,98%
21,CCCN(C(=O)Cn1c(=O)oc2cc(Cl)ccc21)c1ccc(C(C)C)cc1,8% (active)
22,O=C(Nc1cccc(C(=O)N2CCCCC2)c1)c1nsc2ccccc12,65%
23,Cc1ccc(C)c(NC(=O)c2nnn(CC(=O)Nc3cccc(C)c3C)c2N)c1,88%
24,CCc1nnc(NC(=O)c2nc(S(=O)(=O)Cc3ccc(C)cc3)ncc2Cl)s1,57%
25,Cc1ccc(Cn2c(-c3ccccc3)nc3ccccc32)cc1,8% (active)
